# Measurements reported in PMC4336329 (PLoS ONE, 2015).
# The campaign covered roughly 310,000 compounds. About 14,000 (4.5%) showed an effect of 50% or more. Effects have a minus sign here. The sample as a whole holds a higher share of strong results than the screen did.
# Biological target: human ether-à-go-go-related gene (hERG) potassium channel (human, UniProt Q12809)
# Assay: primary screen, population patch clamp on CHO cells stably expressing hERG; higher = less effect of the substance
# 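Note: peak tail current of the secondary pulse compared with the same well before compound.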
# Chain of human ether-à-go-go-related gene (hERG) potassium channel (Q12809 whole entry, looked up): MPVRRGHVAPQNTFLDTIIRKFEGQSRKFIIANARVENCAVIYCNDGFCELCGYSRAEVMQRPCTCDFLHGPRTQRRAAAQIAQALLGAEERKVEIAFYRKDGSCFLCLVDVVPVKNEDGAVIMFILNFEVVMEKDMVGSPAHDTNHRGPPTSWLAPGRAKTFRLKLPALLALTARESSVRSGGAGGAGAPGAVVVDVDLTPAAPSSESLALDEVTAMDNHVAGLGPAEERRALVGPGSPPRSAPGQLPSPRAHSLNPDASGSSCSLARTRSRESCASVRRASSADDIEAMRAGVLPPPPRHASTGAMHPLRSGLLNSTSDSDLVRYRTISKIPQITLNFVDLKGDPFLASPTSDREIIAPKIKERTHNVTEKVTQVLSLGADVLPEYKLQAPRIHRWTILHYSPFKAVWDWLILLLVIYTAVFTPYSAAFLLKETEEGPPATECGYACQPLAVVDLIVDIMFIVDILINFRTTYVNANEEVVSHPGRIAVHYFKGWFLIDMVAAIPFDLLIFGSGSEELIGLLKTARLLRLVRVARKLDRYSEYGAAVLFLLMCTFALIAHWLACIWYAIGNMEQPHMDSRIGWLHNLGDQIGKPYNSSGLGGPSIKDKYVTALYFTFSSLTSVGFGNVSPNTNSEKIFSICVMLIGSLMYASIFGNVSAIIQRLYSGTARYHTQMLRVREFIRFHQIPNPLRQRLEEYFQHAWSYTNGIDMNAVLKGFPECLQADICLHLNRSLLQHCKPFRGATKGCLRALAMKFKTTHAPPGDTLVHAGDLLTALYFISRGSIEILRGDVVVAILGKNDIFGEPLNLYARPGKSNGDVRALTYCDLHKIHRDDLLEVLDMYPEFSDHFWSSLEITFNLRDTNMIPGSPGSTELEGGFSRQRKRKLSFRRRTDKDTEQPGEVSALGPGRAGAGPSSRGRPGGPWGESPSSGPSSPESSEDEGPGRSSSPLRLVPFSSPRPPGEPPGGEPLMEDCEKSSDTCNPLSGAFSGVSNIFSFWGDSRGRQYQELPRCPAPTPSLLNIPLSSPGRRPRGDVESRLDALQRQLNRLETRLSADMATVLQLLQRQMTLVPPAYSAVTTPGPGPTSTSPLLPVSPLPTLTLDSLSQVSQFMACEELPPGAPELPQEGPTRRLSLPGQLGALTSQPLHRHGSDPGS
row,Compound,"hERG current change (%, negative = inhibition) at 10uM [%]"
1,O=C(c1ccco1)N1CCN(C(=O)C2CC(=O)N(c3ccccc3)C2)CC1 (stereo not drawn),-41.3
2,CCOCCCNC(=S)Nc1cc(C)cc(C)c1,11
3,Cc1csc(-c2coc3cc(O)cc(C)c3c2=O)n1,2.27
4,O=c1c2[nH]c3ccc(Br)cc3c2ncn1CCCn1ccnc1,-64.4
5,C=CCn1c(SCC(=O)NC2CCCCC2)nnc1-c1ccc(OC)cc1,-12
6,COC(=O)CNC(=O)C1CCN(S(=O)(=O)c2cnc[nH]2)CC1,-1.84
7,CC(C)c1ccc(NC(=O)CCS(=O)(=O)c2cccc3nonc23)cc1,1.81
8,COc1ccc(C2/C(=C(/O)c3ccc(C)cc3)C(=O)C(=O)N2CC2CCCO2)cc1OC (stereo not drawn),20.8
9,O=C(CN1C(=O)S/C(=C\c2cccs2)C1=O)Nc1ccc(O)cc1C(=O)O,8.88
10,CC(C)(C)NC(=O)NC(=O)CN1CCN(c2ncc(C(F)(F)F)cc2Cl)CC1,-13.3
11,COc1ccccc1CCN1CCCC(CN(C)Cc2ccc(OCCO)cc2)C1 (stereo not drawn),-40.8
12,CCC(C)NS(=O)(=O)c1ccc(NC(=O)c2ccc([N+](=O)[O-])cc2Cl)cc1 (stereo not drawn),-88.7
13,CCOC(=O)c1c(CN2CCCCC2)oc2ccc(OC)cc12.Cl,-58.4
14,CCOc1ccc(N2C(=O)c3ccc(C(=O)OCC(=O)N(CC)C4CCS(=O)(=O)C4)cc3C2=O)cc1 (stereo not drawn),-22.3
15,Cc1ccc(C(=O)N2CCN(C(=O)c3ccco3)CC2)cc1NC(=O)c1ccco1,-44.1
16,Cc1ccc(C2(C)NC(=O)N(CC(=O)Nc3cc(C)on3)C2=O)cc1 (stereo not drawn),-10.7
17,CCOC(=O)C1CCN(C(=O)c2ccc(OCC)c(OCC)c2)CC1,-79.4
18,Cc1ccccc1-c1cc(C(=O)NCC2CC2)nn1CC1CC(c2cccc([N+](=O)[O-])c2)=NO1 (stereo not drawn),-26.6
19,CCn1c(-c2cccnc2)n[nH]c1=S,0.542

row,Compound,"hERG current change (%, negative = inhibition) at 10uM [%]"
1,O=C(/C=C/c1ccc(Cl)cc1)N1CCN(c2ccccn2)CC1,-32.3
2,ON1C(c2ccc(Cl)cc2Cl)N(O)[C@H]2CCCC[C@H]21 (stereo partly drawn),-1.85
3,O=C(CCc1nc2ccccc2c(=O)[nH]1)N1CCN(S(=O)(=O)c2ccccc2Br)CC1,-51.3
4,CN1/C(=C\C=Nc2ccccc2)C(C)(C)c2ccccc21,-72.1
5,CCCCn1cnc2cc(NCc3ccncc3)ccc21,-1.31
6,CC(C)C(c1nnnn1Cc1cccs1)N1CCN(c2ccccc2)CC1 (stereo not drawn),20
7,Cc1nc(N)nc(N/N=C/c2c(F)cccc2Cl)n1,3.11
8,Cl.Clc1cccc(Cl)c1CNC1CCCC1,13.5
9,O=C(Oc1ccc2c3c(c(=O)oc2c1)CCC3)c1ccco1,-1.09
10,COC(=O)CCCC1=CC2=C(c3ccccc3)C(=O)C(C)(OC(=O)C3CCCC3)C(=O)C2=CN1Cc1ccc(OC)cc1 (stereo not drawn),-4.26
11,Cc1cccc(CCN2C(N(C)C)=NC[C@@H]2CC(C)C)c1,-18.1
12,O=C1C2C3C=CC(C4CC34)C2C(=O)N1c1cc(Cl)ccn1 (stereo not drawn),2.55
13,O=C(C[n+]1ccc(/C=C/c2ccccc2)cc1)c1ccc2c(c1)OCCO2.[Br-],-50.2
14,COC(=O)C1=C(C)N(Cc2ccccc2)C(=NCc2ccccc2)N[C@H]1c1cccc(F)c1,-11.5
15,Fc1ccc2[nH]c3c(NCCN4CCOCC4)ncnc3c2c1,-16.8
16,O=C1NCCCC1C(=O)N/N=C/c1ccccc1 (stereo not drawn),-4.35
17,CCOC(=O)C1CCN(CC(O)COc2ccc(C(C)(C)C)cc2)CC1.Cl (stereo not drawn),-70.4
18,O=C(Nc1ccnn1C1CCN(Cc2ccc(C#CCCO)cc2)CC1)c1cccc(F)c1,-77.3
19,CCN(C(=O)CSc1nc(-c2cccs2)nc2ccccc12)C1CCS(=O)(=O)C1 (stereo not drawn),-95.6

row,Compound,"hERG current change (%, negative = inhibition) at 10uM [%]"
1,Cc1nc2ccccc2c(=O)n1NC(=O)/C=C/c1ccc(Br)cc1,-1.3
2,CC1CCCC(C)N1NC(=O)c1cccc(S(=O)(=O)N2CCc3ccccc32)c1 (stereo not drawn),-2.22
3,Cn1nccc1C(=O)N1CCOCC1,5.59
4,O=c1c2ccccc2ncn1-c1ccc(Cl)c(Cl)c1,-1.01
5,CCn1c(COc2ccc(=O)n(-c3ccccc3)n2)nnc1SCC(=O)OC,9.02
6,CCc1ccc(CN(C)C(=O)CC2C(=O)NCCN2Cc2ccoc2)cc1 (stereo not drawn),4.18
7,CCOC(=O)CCSc1nc2c(c(C(F)(F)F)c1C#N)CCC2,3.58
8,Cc1c(Cl)cccc1NC(=O)CCC(=O)NNC(=O)c1ccco1,18.3
9,CSc1ncccc1C(=O)Nc1ccc(C)cn1,0.536
10,COc1ccccc1NC(=O)c1c(C)oc2c1CCCC2,4.78
11,Cc1ccc(S(=O)(=O)N2CC(=O)NC(=O)C2)cc1,6.07
12,COc1cccc(C(C(=O)NC2CCCC2)N(C(=O)c2ccco2)c2ccc(C(C)=O)cc2)c1OC (stereo not drawn),-13.3
13,COc1ccc(C(=O)N/C(=C\c2ccc(Cl)cc2)C(=O)NCC2CCCO2)cc1 (stereo not drawn),-38
14,O=S(=O)(NCCc1csc(-c2ccccc2)n1)c1cccnc1,8.48
15,O=C(CCn1nc(-c2ccccc2)ccc1=O)N1CCN(c2ccccc2)CC1,-11.2
16,CC(C)C(OC(=O)CN1C(=O)COc2ccccc21)C(=O)NC1CCCCC1 (stereo not drawn),-9.89
17,CCOC(=O)c1c(C)[nH]c(C)c1C(=O)COC(=O)c1cccc(S(=O)(=O)NC)c1,-7.56
18,CCn1nc(C)c(CNC(=O)CC2C(=O)NCCN2CC(C)(C)C)c1C (stereo not drawn),9.14
19,Cc1oncc1C(=O)Nc1cccc(C#N)c1,4.43
